# Assay results as given in PubChem BioAssay (NCI).
# About 83,000 compounds went through this panel and 20% of them were active in at least one assay; those are over-represented in the sample as a whole.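 Single-concentration screen, 48 h exposure, 96-well plates. Endpoint: percent growth. Below 10 = active.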 Active and inactive are the calls of the source.
# Tested on: UO-31 renal
# Experiment: NCI-60 one-dose screen, 48 h (100 = growth as untreated, 0 = no growth, -100 = all killed)
# Conditions: 10 µM unless noted
# Experimental: Growth inhibition of the UO-31 human tumor cell line is measured as a screen for anti-cancer activity. Cells are grown in 96 well plates and exposed to the test compound for 48 hours. Compounds are tested at a single concentration, which is 10^-5 M for most compounds. The reported endpoint is percent growth (GI% or GIPRCNT), where numbers from 0 - 100% represent growth inhibition, and numbers from -100% - 0 represent cell death. For example, a value of 40 represents 60% growth inhibition. A value of 0 means no net growth occurred over the course of the experiment. A value of -40 indicates 40% of cells at the beginning of the experiment died by the end of the experiment. A value of -100 means all cells are dead at the end of the experiment.
# NCI-60 Human Tumor Cell Lines Screen was performed using the standard one-dose NCI protocol, which is described in more detail at https://dtp.cancer.gov/discovery_development/nci-60/default.htm.
# Compounds with GIPRCNT values below 10 were considered active. Activity score was based on GIPRCNT using the following formula: […]
# Score is 0 for GIPRCNT values of 100 or above, 50 for GIPRCNT values of 0, and 100 for GIPRCNT values of -100.
row,SMILES,growth
1,Cc1ccc(NC(=O)Nc2ccc(Nc3ncnc4sc5c(c34)CCOC5)cc2)cc1Cl,78.6% (inactive)
2,CNS(=O)(=O)Nc1nccc(Cc2c(C)c3ccc(Oc4ncccn4)cc3oc2=O)c1F,53.8% (inactive)
3,Nc1nc(=S)c2ncn(C3OC(COC(=O)c4ccc(Cl)cc4)C(OC(=O)c4ccc(Cl)cc4)C3OC(=O)c3ccc(Cl)cc3)c2[nH]1 (stereo not given),79.4% (inactive)
4,COc1cc(N2CCC(N(C)C)CC2)ccc1Nc1ncc(Cl)c(Nc2ccccc2P(C)(C)=O)n1,-81.2% (active)
5,C[C@@H](Oc1cc(-n2cnc3ccc(CN4CCN(C)CC4)cc32)sc1C(N)=O)c1ccccc1C(F)(F)F,16.6% (inactive)
6,C/C(=C(/c1ccc(Cl)cc1)c1ccc(OCCN2CCCC2)cc1)c1ccccc1,63% (inactive)
7,COc1cc2c(Nc3ccc(Br)cc3F)ncnc2cc1OCC1CCN(C)CC1,-88.3% (active)
8,Cc1csc(-c2nnc(Nc3ccc(Oc4ncccc4-c4ccnc(N)n4)cc3)c3ccccc23)c1,32.4% (inactive)
9,Cc1ccc(N=C2CSc3nnc(-c4csc5c4CCCC5)n3N2)cc1,57.9% (inactive)
10,CC(=O)O[C@]1(C)C[C@H](O)[C@]2(O)C=CO[C@H](O[C@@H]3O[C@H](CO)[C@@H](O)[C@H](O)[C@H]3O)[C@@H]21,90.6% (inactive)
11,CN1CCN(c2ccc(C(=O)Nc3n[nH]c4ccc(Cc5cc(F)cc(F)c5)cc34)c(NC3CCOCC3)c2)CC1,-90.7% (active)
12,Nc1c2c(c(O)c3c1=C(CO)C=N3)=NCCS2=O (stereo not given),-66.8% (active)
13,O=C(Nc1cnn2ccc(N3CCC[C@@H]3c3cc(F)ccc3F)nc12)N1CC[C@H](O)C1,82.8% (inactive)
14,CN1CC[C@@H](c2c(O)cc(O)c3c(=O)cc(-c4ccccc4Cl)oc23)[C@@H]1CO,-5.4% (active)
15,C/C=C/C=N/NC(=S)Nc1ccccc1,72.6% (inactive)
16,COc1cc2cc(NCc3ccc(Cl)cc3)nc(C)c2cc1OC,41.4% (inactive)
17,c1ccc2c(c1)CCN(NCCN1CCCC1)C2,75% (inactive)
18,CCc1cnn2c(NCc3ccc[n+]([O-])c3)cc(N3CCCC[C@H]3CCO)nc12,-7.4% (active)
19,CN1CCN(CCCOc2cccc3nc(Nc4ccc(Cl)c(C(F)(F)F)c4)ccc23)CC1,28.6% (inactive)
20,C[C@@H](N)c1ccc(C(=O)Nc2ccnc3[nH]ccc23)cc1,13.4% (inactive)

row,SMILES,growth
1,N#CCNC(=O)c1ccc(-c2ccnc(Nc3ccc(N4CCOCC4)cc3)n2)cc1,-60.4% (active)
2,CCc1nc(C(N)=O)c(Nc2ccc(N3CCC(N4CCN(C)CC4)CC3)c(OC)c2)nc1NC1CCOCC1,4.67% (active)
3,CCCCn1c(C)nc2ccc(Nc3nc(N4CCN(C)CC4)nc4nc[nH]c34)cc21,83.7% (inactive)
4,CO[C@H]1C[C@@H]2CC[C@@H](C)[C@@](O)(O2)C(=O)C(=O)N2CCCC[C@H]2C(=O)O[C@H]([C@H](C)C[C@@H]2CC[C@@H](OP(C)(C)=O)[C@H](OC)C2)CC(=O)[C@H](C)/C=C(\C)[C@@H](O)[C@@H](OC)C(=O)[C@H](C)C[C@H](C)\C=C/C=C/C=C/1C,27.3% (inactive)
5,O=C(/C=C/c1ccc2c(c1)OCO2)c1c(O)c2ccccc2oc1=O,90.1% (inactive)
6,Cc1ccc(-c2nc3ccc(Cl)cn3c2NC2CCCCC2)o1,58.5% (inactive)
7,COC(=O)CCCNc1c(-c2c(O)c(O)cc3c(O)c(-c4c(C)cc5c(-c6nc7ccccn7c6NCCCC(=O)OC)c(O)c(O)cc5c4O)c(C)cc23)nc2ccccn12,57.8% (inactive)
8,COc1cnc2c(c1)C(=O)c1c-2n(CCCN2CCC(O)CC2)c(=O)c2cc(Cl)ccc12,15% (inactive)
9,O=C(Cc1ccccc1)Nc1nnc(NC2CCN(c3nnc(NC(=O)Cc4ccccc4)s3)CC2)s1,74.4% (inactive)
10,Cc1cc(Nc2ncc(Cl)c(Nc3ccccc3S(=O)(=O)C(C)C)n2)c(OC(C)C)cc1C1CCNCC1,-96.4% (active)
11,COc1cc(OC)c(/C=C/S(=O)(=O)Cc2ccc(OC)c(NCC(=O)O)c2)c(OC)c1,36.3% (inactive)
12,CC(N)C(Cc1ccccc1)c1ccc(Cl)cc1 (stereo not given),65.4% (inactive)
13,Oc1ccc(C(c2ccc(O)cc2)C(Cl)(Cl)Cl)cc1,75.3% (inactive)
14,COc1cc(NC2CCC(=O)N2c2ccc(Cl)cc2Cl)cc(OC)c1OC (stereo not given),94.5% (inactive)
15,O=S1(=O)OC(c2ccc(O)c(Cl)c2)(c2ccc(O)c(Cl)c2)c2ccccc21,66.2% (inactive)
16,COc1cc2c3c(c1)nc(C)n3CCC2,91.1% (inactive)
17,C/C(=N\NC(=O)Cn1c(-c2ccc(S(C)(=O)=O)cc2)nc2ccccc21)c1ccc(Cl)cc1,66.1% (inactive)
18,NS(=O)(=O)c1ccc(CCN2C(=O)/C(=C\c3ccc(Cl)cc3)C=C2c2ccc3ccccc3c2)cc1,78.4% (inactive)
19,N#Cc1c(-c2ccc(Cl)cc2)csc1NC(=O)Nc1cccc(C(F)(F)F)c1,-2.89% (active)
20,O=C(Nc1ccc(Nc2ncnc3sc4c(c23)CCOC4)cc1)Nc1ccc(Cl)c(C(F)(F)F)c1,115% (inactive)
